Inconclusive results are not listed. Calls of active or inactive are those of the source. The calls were made as follows: active = hit-call score of the fitted dose curve at least 0.9, where 1 is the maximum; inconclusive = response in the unintended direction; inactive = score below 0.9.

Chain of hamster Adenylyl Cyclase, Adcy5 (gene 64532) (Q04400 whole entry, looked up): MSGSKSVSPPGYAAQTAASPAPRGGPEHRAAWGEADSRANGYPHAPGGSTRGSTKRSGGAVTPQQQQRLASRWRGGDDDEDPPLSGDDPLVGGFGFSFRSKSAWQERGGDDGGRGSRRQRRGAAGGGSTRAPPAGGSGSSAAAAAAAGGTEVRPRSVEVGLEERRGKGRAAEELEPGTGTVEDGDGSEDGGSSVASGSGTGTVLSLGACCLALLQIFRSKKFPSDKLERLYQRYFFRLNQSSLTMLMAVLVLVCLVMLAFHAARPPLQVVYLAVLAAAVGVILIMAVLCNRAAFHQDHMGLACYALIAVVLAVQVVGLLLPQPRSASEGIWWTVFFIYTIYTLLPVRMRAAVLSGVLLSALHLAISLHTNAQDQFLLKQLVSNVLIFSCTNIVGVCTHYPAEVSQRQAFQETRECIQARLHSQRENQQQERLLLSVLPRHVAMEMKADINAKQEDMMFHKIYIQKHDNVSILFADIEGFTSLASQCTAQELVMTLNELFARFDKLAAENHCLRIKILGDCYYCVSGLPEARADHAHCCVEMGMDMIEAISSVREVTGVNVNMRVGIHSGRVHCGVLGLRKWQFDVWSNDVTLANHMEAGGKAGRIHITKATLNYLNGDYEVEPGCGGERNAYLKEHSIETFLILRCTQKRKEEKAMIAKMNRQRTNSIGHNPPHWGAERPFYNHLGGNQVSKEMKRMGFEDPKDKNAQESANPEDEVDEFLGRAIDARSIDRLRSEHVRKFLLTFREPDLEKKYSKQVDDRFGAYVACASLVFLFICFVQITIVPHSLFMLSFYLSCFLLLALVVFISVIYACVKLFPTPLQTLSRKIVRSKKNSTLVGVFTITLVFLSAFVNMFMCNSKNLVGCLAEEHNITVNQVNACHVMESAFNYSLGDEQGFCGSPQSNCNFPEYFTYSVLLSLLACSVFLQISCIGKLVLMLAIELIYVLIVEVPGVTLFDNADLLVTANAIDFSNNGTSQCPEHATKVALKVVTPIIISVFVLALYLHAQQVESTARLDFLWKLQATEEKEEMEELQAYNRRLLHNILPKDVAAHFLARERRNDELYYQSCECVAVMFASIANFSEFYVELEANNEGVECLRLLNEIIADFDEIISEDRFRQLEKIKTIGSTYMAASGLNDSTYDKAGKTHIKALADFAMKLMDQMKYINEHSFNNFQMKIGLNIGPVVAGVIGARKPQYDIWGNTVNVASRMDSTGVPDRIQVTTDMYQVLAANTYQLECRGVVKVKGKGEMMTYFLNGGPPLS

This experiment addresses hamster Adenylyl Cyclase, Adcy5 (gene 64532) (UniProt Q04400). The experiment can be described thus: ERF_FR_ENZ_rACFSK_Antagonist: Eurofins (ERF) Enzymatic LeadHunter Assay for hamster Adenylyl Cyclase Antagonism. The method, then:
ERF_FR_ENZ_rACFSK_Antagonist is a biochemical, single-readout assay that uses extracted gene-proteins in a cell-free assay. Measurements were taken 0.16 hour after chemical dosing in a 96-well plate. See Adenylyl Cyclase Hamster Enzymatic Antagonist Assay, Cerep.ERF_FR_ENZ_rACFSK_Antagonist is an assay component calculated from the ERF_FR_ENZ_rACFSK assay. It is designed to measure enzyme activity using a type of enzyme reporter as detected by fluorescence intensity with HTRF technology.Data from the assay component ERF_FR_ENZ_rACFSK_Antagonist was analyzed at the assay endpoint, ERF_FR_ENZ_rACFSK_Antagonist, in the positive analysis fitting direction relative to DMSO as the negative control and baseline of activity. Using a type of enzyme reporter, loss-of-signal activity can be used to understand changes in binding as they relate to gene ADCY5. To generalize the intended target to other relatable targets, this assay endpoint is annotated to the gpcr intended target family, where the subfamily is adenylyl cyclase.
Hamster cells are incubated for 10 minutes at room temprature. Test Sample Requirements: Minimum for 1) Screen: 60 ul of 10 mM stock -OR- 1 mg (pre-weighed) for 10 uM final testing. 2) Dose Response: 90 ul of 10 mM stock -OR- 1 mg (pre-weighed) for a top concentration at 10 uM.
Consider `COc1cccc2c1C(=O)c1c(O)c3c(c(O)c1C2=O)C[C@@](O)(C(=O)CO)C[C@@H]3O[C@H]1C[C@H](N)[C@H](O)[C@H](C)O1`, for which the concentration at half-maximal activity (AC50) was 2.6 µM (active).

On to `COc1cc(CCC(=O)CC(=O)CCc2ccc(O)c(OC)c2)ccc1O`, for which the outcome was inactive.

Consider `O=C(/C=C/c1ccc(O)cc1)CC(=O)/C=C/c1ccc(O)cc1`, for which the compound was classed as inactive.

Usually AC50 stands for the midpoint of the concentration-response curve, whichever way the signal moves.

The record behind these values is PubChem BioAssay AID2284141 (EPA ToxCast).
